# High-throughput results from PubChem BioAssay.
# Only some compounds are listed: those with a hit (about 6.2% of all), similar ones and a draw of the others.
# HCMV inh: blocks human cytomegalovirus replication. HFF cells, HCMV-luciferase reporter, 72 h; stronger effect = lower value. activity change, negative = inhibition, % at 57.5 µM. actives 4.5% (n = 410,000). AID 1259415; in the data active means activity change below about -60%; inconclusive means no clear call, values can overlap the other calls; inactive means above about -39%
#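 Inhibition of viral replication was scored as loss of reporter luminescence in HFFs infected with HCMV-luciferase (MOI 1 PFU/cell) for 72 h; compounds tested at 2 doses, normalized to buffer and Salinomycin controls.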
# MARV entry inh: Marburg virus entry inhibition. Marburg virus pseudotyped entry inhibition, cell reporter. Potency, µM (series often up to 37.8 µM), usual class: inhibitors. actives 1.8% (n = 300,000); calls by dose curve; tested in HEK293 cells
# FMDV antiviral: antivirals against foot and mouth disease virus. actives 1.2% (n = 410,000). AID 1159524. Potency, µM (highest dose often 57.9 µM), actives largely listed as inhibitors. FMDV antiviral cell-based qHTS; calls by dose curve; tested in HEK293T cells; further: read-out not given here; nearly all actives have a fitted effect of over 45% in size
# Lassa entry inh: inhibitors of Lassa virus binding or cell entry. Potency, µM (highest dose often 37.9 µM), most hits filed as inhibitors. actives 1.2% (n = 300,000). Lassa virus pseudotype entry inhibition, cell reporter; calls by dose curve; tested in HEK293 cells; further: nearly all actives have a fitted effect of over 50% in size
# Numbers stand for hits; . = inactive; ? = inconclusive; / = no result given; + = active, no number; ! = a repeat was not active.
SMILES,HCMV inh,MARV entry inh,FMDV antiviral,Lassa entry inh
O=C(NCc1ccccc1)c1nc(S(=O)(=O)Cc2ccccc2)ncc1Cl,-78,.,32µM,?
COc1cc(/C=C/CN2CCOc3ccc(C(O)c4cccnc4)cc3C2)ccc1O (stereo unspecified),/,/,.,/
CCc1ccccc1OCC(=O)Nc1nc(-c2cccnc2)cs1,-65,?,?,.
N#Cc1ccc2c(c1)C[C@]1(c3ccsc3)Oc3c(c(=O)oc4ccc(F)cc34)[C@@H]2O1,/,.,/,?
Cc1ccc2cccc(NC(=O)C(C)Oc3ccc(Cl)cc3Cl)c2n1 (stereo unspecified),.,?,.,.
O=C(Cn1ncc2c3ccccc3n(Cc3ccc(Cl)cc3)c2c1=O)NCc1cccs1,.,.,.,.
COc1ccc(-c2cc3ccccc3oc2=O)cc1NC(=O)c1ccc([N+](=O)[O-])o1,-66,.,.,.
COc1ccc(C(=O)/C=C/c2cn(CC(O)CN3CCc4ccccc43)c3ccccc23)cc1OC (stereo unspecified),-63.7,?,?,?
Cc1ccc(Oc2ccc(C(=O)NCc3ccncc3)cc2)cc1,-82.7,?,?,8.91µM
CC(C)CCn1c(NCCc2ccccc2)nc2c1c(=O)n(C)c(=O)n2C,.,/,20µM,/
Cc1ccc(CN2CC(C(=O)Nc3ccc(S(=O)(=O)N4CCCCC4)cc3)CC2=O)cc1 (stereo unspecified),-68.5,.,.,?
COc1ccc(-c2nnc(SCC(=O)NCCc3ccc(OC)c(OC)c3)nc2-c2ccc(OC)cc2)cc1,.,.,.,.
Cc1ccc(C)c(NS(=O)(=O)c2cc(C(=O)NCc3ccncc3)ccc2C)c1,-68.7,?,.,.
COc1ccccc1N1CCN(c2cc(N3CCCC3)nc(C)n2)CC1,-103,.,.,.
CC(=O)Nc1ccc(S(=O)(=O)N2CCCCC2c2cccnc2)cc1 (stereo unspecified),.,.,.,.
Cc1ccc(S(=O)(=O)NCc2ccc(N3CCN(C(=O)OC(C)(C)C)CC3)cc2)cc1,-67.7,.,28.2µM,.
COc1ccccc1CCNC(=O)Cc1ccc(NC(=O)N2CCSc3ncccc32)cc1,.,/,.,.
O=C(OCc1nc2scc(-c3ccccc3)c2c(=O)[nH]1)c1cc(Cl)ccc1[N+](=O)[O-],.,?,?,.
COc1ccc(Nc2nc(-c3ccccc3)c3cc(Br)ccc3n2)cc1,-61,/,.,.
Cc1c(NC(=O)c2ccc([N+](=O)[O-])o2)cccc1-c1nc2ncccc2o1,-86,?,?,.
Cc1ccc(Sc2nc(C)c([N+](=O)[O-])c(C)c2C#N)cc1,-70,.,.,.
Cc1ccc2c(CNCc3cccs3)c(C(=O)O)n(Cc3ccc(F)cc3)c2c1,-102,/,.,?
COc1cccc2cc(C(=O)OCC(=O)NC3CCCC(C)C3C)c(=O)oc12 (stereo unspecified),-61,?,.,.
CCOc1cc(/C=N/O)ccc1OCc1ccc([N+](=O)[O-])cc1,.,?,.,.
Cc1ccccc1NC(=O)c1ccc([N+](=O)[O-])o1,.,?,.,.
SMILES,HCMV inh,MARV entry inh,FMDV antiviral,Lassa entry inh
O=C1C=CC(=O)N1CCCCCCN1C(=O)C=CC1=O,-102,?,40µM,?
CCOC(=O)CCN1C(=O)[C@H]2[C@H]3[C@H](O)[C@H](O)C/C(=N\OCC(C)C)[C@@H]3CC[C@H]2C1=O,/,.,/,/
CC(C)C[C@H]1COc2c(Cl)cccc2S(=O)(=O)N1,.,/,/,.
CC(C)N1CCc2c(sc(NC(=O)c3ccc(S(=O)(=O)N4CCOCC4)cc3)c2C#N)C1,/,.,.,/
Fc1ccc2cc(C3=CCCCC3)ncc2c1,-95,/,/,/
Cc1ccc(C(=O)N/N=C/c2ccc(-c3cccc(Cl)c3)o2)cn1,.,?,?,.
O=C(/C=C\Nc1ccccn1)c1ccccc1,.,?,.,2.51µM
O=C(Nc1cccc2cccnc12)c1ccc(F)cc1,.,/,.,.
O=C(CNC(=O)c1ccc(F)cc1)N/N=C/c1cc(Br)ccc1OC(=O)/C=C/c1ccco1,-77,/,.,/
CC1(Oc2ccccc2)CCN(Cc2ccc(-c3ccccn3)cc2)C1 (stereo unspecified),.,/,.,/
NNC(=O)CN1C(c2ccccc2)=Nc2ccc(Br)cc2C1c1ccccc1 (stereo unspecified),.,.,.,?
CCOc1cc(C=C(C(=O)OC)C(=O)OC)ccc1OCc1ccc([N+](=O)[O-])cc1,.,2.82µM,?,3.55µM
O=C(CC1(O)C(=O)N(CCc2ccccc2)c2ccc(Br)cc21)c1ccccc1 (stereo unspecified),.,?,.,.
Cc1cccc(NS(=O)(=O)c2ccc(C(=O)NCC3(N4CCCCC4)CCCCC3)cc2)c1C,.,11.2µM,.,?
FC(F)(F)c1nnc2c(Sc3ccccc3)nc3ccc(Cl)cc3n12,-103,?,?,?
COc1ccc(-c2ccc(NS(=O)(=O)c3cc(C)c(C)cc3C)cc2)nn1,-77,/,.,.
O=C(Nc1ccc(S(=O)(=O)N2CCCCC2c2cccnc2)cc1)c1ccc(Br)cc1 (stereo unspecified),-98,/,?,?
CCOC(=O)CSC1=C(C#N)[C@H](c2ccc(C)cc2)[C@H](C(=O)OC)C(=O)N1,/,.,/,/
Cc1ccc(-c2ccc(=O)n(Cc3ccc(F)cc3)n2)cc1,-63.2!,.,.,.
CCOC(=O)c1ccc(N2C(=O)c3n[nH]c(-c4ccco4)c3C2c2ccc(C)cc2)cc1 (stereo unspecified),-103.1,?,31.6µM,?
CC(C)(C)n1nnnc1C(c1ccc(Cl)cc1)N1CCCc2ccccc21 (stereo unspecified),.,?,.,.
CC1(C(=O)NS(=O)(=O)C2CC2)CCN(C(=O)c2ccc3ccccc3n2)C1 (stereo unspecified),.,/,.,/
COc1ccc(Nc2nnc(-c3ccc4c(c3)OCO4)o2)cc1,.,/,/,/
COC(=O)c1c(NC(=O)c2nc(SCc3ccc(F)cc3)ncc2Cl)sc2c1CCCC2,.,.,.,.
Nc1cc[n+](CC(=O)c2ccc3c(c2)OCCO3)cc1,-82,.,?,?
SMILES,HCMV inh,MARV entry inh,FMDV antiviral,Lassa entry inh
Cc1ccc(S(=O)(=O)/N=C2\C=C(Nc3cccc(C(=O)O)c3)C(=O)c3ccccc32)cc1,.,?,.,?
COc1ccc(N2CCC[C@@H]2/C=C/C(=O)OCc2ccccc2)cc1,.,/,/,/
O=C(CN1CCCN(Cc2ccc(F)cc2)S1(=O)=O)NC1CCCC1,.,/,?,/
CN(NC(=O)C(=O)NCc1ccco1)C(=O)NC1CCCCC1,.,/,/,/
N#C/C(=C/c1ccccc1[N+](=O)[O-])c1nnc2n1CCCCC2,-60,.,.,.
COc1cc(CN2CCOc3ccc(CN4CCC(O)(c5cccnc5)CC4)cc3C2)cc(OC)c1,/,/,.,/
CCn1c(-c2cccnc2)nc2cc(NC(=O)COC)cc(C(=O)N3CC[C@@H]4CCCC[C@H]4C3)c21,/,/,.,/
Cn1cc(CN2CCCC(C(=O)Nc3ccc(-c4cccc(F)c4)cc3)C2)cn1 (stereo unspecified),-72,/,?,/
O=S(=O)(c1ccc(OCC(O)CN2CCN(c3ccc(F)cc3)CC2)cc1)N1CCOCC1 (stereo unspecified),.,.,/,.
Cc1ccccc1OCC(=O)Nc1nc(-c2ccncc2)cs1,.,?,28µM,.
O=C(CNC(=O)c1ccco1)N/N=C/c1ccc(O)cc1O,.,/,.,/
